From PubChem BioAssay
The source made the active and inactive calls. Unless noted, no rule for the calls is given here.

How the values were obtained:
[1] = test system: Wnt5a (protein binding on small-molecule microarray); experiment: Wnt5a binders on small-molecule microarray, primary screen, biophysical, 635/667 nm fluorescence (AID 1142); settings: 635 nm fluorescence, higher = more signal;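 also: fluorescence read at 667 nm with signal to noise per printed feature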
[2] = cell viability in Huh7 cells, primary screen, cytotoxicity control for HCV replication inhibitor project, CellTiter-Glo luminescence, basal, 48 h (AID 1143); settings: Huh7 HCV replicon, higher = more signal, called active from +8 up or from −8 down;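 also: Huh7 hepatoma cells carrying a hepatitis C replication reporter with no stimulus; test concentration not given here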
[3] = P. aeruginosa biofilm formation inhibitors, primary screen, PAO1 strain, BacTiter-Glo luminescence, LB-PBS (AID 1144); settings: 12 h, higher = more signal
[4] = CREB reporter modulators without forskolin, primary screen, cell-based, PC12, CRE-LacZ reporter, unstimulated (AID 1145); settings: no forskolin, luminescence, 4.5 h, higher = more signal, called active from +8 up or from −8 down
[5] = CREB reporter modulators under forskolin, primary screen, cell-based, PC12, CRE-LacZ reporter, forskolin-stimulated (AID 1146); settings: luminescence, 4.5 h, higher = more signal, called active from +8 up or from −8 down;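 also: PC12 cells with 6xCRE LacZ reporter stimulated by forskolin 10 µM; beta-galactosidase reporter signal reflecting CREB driven transcription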
[6] = target: Streptavidin (Streptomyces avidinii) (UniProt P22629); experiment: streptavidin binders on small-molecule microarray, primary screen, artefact control for SMM compound annotation, biophysical, 635/667 nm fluorescence (AID 1147); settings: streptavidin binding, higher = more signal;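 also: signal reflects streptavidin binding to arrayed compounds as a control protein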
[7] = small-molecule binders of probe aInhba, primary screen, biochemical, small-molecule microarray, 635/667 nm fluorescence (AID 1148); settings: higher = more signal;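 also: score merges 667nm spot fluorescence with signal-to-noise for antibody binding to printed compounds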
Torsin-1A (Homo sapiens) [8] = target: Torsin-1A (Homo sapiens) (UniProt O14656); experiment: torsin A binders from cell lysate, primary screen, small-molecule microarray, wild-type, 635/667 nm (AID 1149); settings: COS7 hTOR1A-WT lysate, 635 nm fluorescence, higher = more signal
Torsin-1A (Homo sapiens) [9] = target: Torsin-1A (Homo sapiens) (UniProt O14656); experiment: small-molecule binders of mutant TOR1A in lysate, primary screen, cell lysate, small-molecule microarray, COS7 lysate, 635/667 nm fluorescence (AID 1150); settings: COS7 hTOR1A mutant lysate, 635 nm fluorescence, higher = more signal;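 also: score pools 667 nm emission and signal to noise measuring lysate protein binding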
[10] = test system: Sonic hedgehog protein (Shh); experiment: small-molecule binders of Shh protein, primary screen, biochemical, small-molecule microarray, 635/667 nm fluorescence (AID 1151); settings: small-molecule microarray binding, 635 nm fluorescence; higher = more signal;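 also: Shh protein binding to compounds spotted on small-molecule microarray slides; score combines spot fluorescence intensity with signal-to-noise across triplicate slides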

Sequence of Streptavidin (Streptomyces avidinii) (P22629 whole entry, looked up): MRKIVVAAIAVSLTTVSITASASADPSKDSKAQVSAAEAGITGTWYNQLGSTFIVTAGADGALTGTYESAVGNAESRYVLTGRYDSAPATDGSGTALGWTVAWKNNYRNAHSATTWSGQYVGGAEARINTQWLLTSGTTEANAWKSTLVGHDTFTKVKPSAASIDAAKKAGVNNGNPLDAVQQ
Sequence of Torsin-1A (Homo sapiens) (O14656 whole entry, looked up): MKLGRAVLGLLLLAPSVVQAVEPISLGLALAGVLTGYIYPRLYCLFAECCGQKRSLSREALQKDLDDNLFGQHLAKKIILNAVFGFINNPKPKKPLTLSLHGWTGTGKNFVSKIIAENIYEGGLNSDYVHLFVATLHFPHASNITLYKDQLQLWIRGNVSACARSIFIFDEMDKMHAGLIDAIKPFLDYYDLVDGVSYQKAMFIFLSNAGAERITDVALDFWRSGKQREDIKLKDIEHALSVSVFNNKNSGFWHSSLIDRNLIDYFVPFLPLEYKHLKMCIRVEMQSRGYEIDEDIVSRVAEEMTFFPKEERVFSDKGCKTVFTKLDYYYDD

Structure (SMILES) | composite z-score [1] | z-score [2] | z-score [3] | z-score [4] | z-score [5] | composite z-score [6] | composite z-score [7] | composite z-score (Torsin-1A (Homo sapiens) [8]) | composite z-score (Torsin-1A (Homo sapiens) [9]) | composite z-score [10]
CCCC[C@H]1C[C@@H]1[C@@H]1N(P(=O)(c2ccccc2)c2ccccc2)C[C@@](O)(c2ccccc2)CC12CC2 | -0.0443 | -3.13 (inactive) | 0.922 (inactive) | -0.185 (inactive) | 1.18 (inactive) | 1.15 | 0.108 | -0.318 | 0.409 | -1.02
Cc1ccc(S[C@]2(C(=O)O)CC(=O)N(Cc3ccccc3C(F)(F)F)[C@@H]2c2ccc(CO)cc2I)cc1 | 0.192 | -1.03 (inactive) | 0.586 (inactive) | -0.619 (inactive) | 1.81 (inactive) | -0.584 | -0.193 | -0.46 | 1.98 | 0.0365
O=C1C2C=CC(C(O)C=Cc3ccc([N+](=O)[O-])cc3)N(n3cnnc3)C2C(=O)N1Cc1ccccc1 (stereo not given) | 0.0873 | -0.274 (inactive) | -0.871 (inactive) | -0.368 (inactive) | 0.343 (inactive) | 1.1 | 0.0589 | 1.95 | 2.16 | 0.287
CCOC(=O)C1=C[C@@H](C(C)C)N(S(=O)(=O)c2ccc(C)cc2)[C@H]1c1ccccc1F | 0.197 | -2.77 (inactive) | -0.0791 (inactive) | -0.527 (inactive) | -0.0445 (inactive) | 1.08 | 0.0816 | 0.345 | 1.15 | 0.394
Cc1ccc(/C=C/C=O)cc1 | -0.355 | 0.0606 (inactive) | 0.38 (inactive) | -0.141 (inactive) | 0.243 (inactive) | -0.461 | -0.176 | -1.39 | -0.357 | -0.327
O=C1OCC=C[C@H]2OC34C=CCN(CCN5CCOCC5)C(=O)[C@H]3N(CCO)C(=O)[C@@H]4[C@@H]12 (stereo not given in full) | -0.38 | -0.117 (inactive) | 1.82 (inactive) | 0.459 (inactive) | 0.168 (inactive) | -0.175 | -0.359 | -0.618 | -0.61 | 1.93
O=C1O[C@H](c2ccccc2)[C@H](c2ccccc2)N2[C@H]1[C@@H](C(=O)NC[C@H](O)c1ccccc1)[C@]1(C(=O)Nc3ccccc31)[C@H]2c1ccc(O)cc1 | 0.378 | -1.1 (inactive) | -1.25 (inactive) | -1.29 (inactive) | -0.423 (inactive) | 0.287 | -0.128 | 0.643 | 0.506 | 1.5
